# From the supplement of paper PMC10849652
# Of roughly 7,900 targets only a part is listed; those with a hit were picked by preference. About 0.6% of all pairs of compound and target were hits. A number with no mark means an inactive call.
# Key:
# Experiment in all cases: log2 fold change, soluble protein after heating vs DMSO (PISA); higher = thermal stabilisation; K562 cells, 10 uM, 30 min; active = over 0.2 and 3.5 SD of the protein, either way, in both replicates (recomputed)
# [1] = compound: NC(=O)Nc1cc(-c2cccc(F)c2)sc1C(=O)N[C@H]1CCCNC1
# Outline: (§1)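 Soluble protein was defined as the supernatant after 21,000xg for 90 min. It came from K562 cells at 2×10^6 cells/mL given 10 μM compound for 30 min, heated in aliquots for 3 min across 48°C-58°C, pooled, and extracted in PBS with 0.5% NP-40 at 4°C, and was quantified by TMTpro 16plex LC-MS/MS with equalised channel sums. Thermal stability against control samples, from duplicates, is reported as log2 fold change.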
# [2] = compound: NC(=O)c1cnc(N[C@@H]2CCCC[C@@H]2N)nc1Nc1cccc(-n2nccn2)c1
# Outline: as §1
# [3] = compound: NC1(c2ccc(-c3nc4ccn5c(=O)[nH]nc5c4cc3-c3ccccc3)cc2)CCC1
# Outline: as §1
# [4] = compound: NCC(=O)Nc1ccc(-n2nc(C(F)(F)F)cc2-c2ccc3c(ccc4ccccc43)c2)cc1
# Outline: as §1
# entinostat = compound: Nc1ccccc1NC(=O)c1ccc(CNC(=O)OCc2cccnc2)cc1 [entinostat]
# Outline: as §1
# vorinostat = compound: O=C(CCCCCCC(=O)Nc1ccccc1)NO [vorinostat]
# Outline: as §1
# citarinostat = compound: O=C(CCCCCCNC(=O)c1cnc(N(c2ccccc2)c2ccccc2Cl)nc1)NO [citarinostat]
# Outline: as §1
# silmitasertib = compound: O=C(O)c1ccc2c(c1)nc(Nc1cccc(Cl)c1)c1ccncc12 [silmitasertib]
# Outline: as §1
# [5] = compound: O=C1NC(=O)C(c2cnc3ccccn23)=C1c1cn2c3c(cc(F)cc13)CN(C(=O)N1CCCCC1)CC2
# Outline: as §1
# [6] = compound: c1cc(OCCN2CCCCC2)cc(-c2n[nH]c3ccc(-c4nnc[nH]4)cc23)c1
# Outline: as §1
# entospletinib = compound: c1cn2cc(-c3ccc4cn[nH]c4c3)nc(Nc3ccc(N4CCOCC4)cc3)c2n1 [entospletinib]
# Outline: as §1
# Sequence of UniProt O43809 (O43809 whole entry, looked up): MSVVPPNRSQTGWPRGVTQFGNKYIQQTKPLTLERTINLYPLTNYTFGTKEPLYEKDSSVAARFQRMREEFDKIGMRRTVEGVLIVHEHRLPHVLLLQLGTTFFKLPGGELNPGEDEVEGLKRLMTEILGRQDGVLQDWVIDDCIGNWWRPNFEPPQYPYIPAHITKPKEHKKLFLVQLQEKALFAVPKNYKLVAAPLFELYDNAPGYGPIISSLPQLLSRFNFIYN
# Sequence of UniProt Q9NRP0 (Q9NRP0 whole entry, looked up): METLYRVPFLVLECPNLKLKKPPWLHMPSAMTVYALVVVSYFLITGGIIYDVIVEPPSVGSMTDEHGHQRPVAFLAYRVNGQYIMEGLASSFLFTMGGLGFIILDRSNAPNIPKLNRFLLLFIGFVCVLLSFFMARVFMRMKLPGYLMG
# Sequence of UniProt Q9HBL8 (Q9HBL8 whole entry, looked up): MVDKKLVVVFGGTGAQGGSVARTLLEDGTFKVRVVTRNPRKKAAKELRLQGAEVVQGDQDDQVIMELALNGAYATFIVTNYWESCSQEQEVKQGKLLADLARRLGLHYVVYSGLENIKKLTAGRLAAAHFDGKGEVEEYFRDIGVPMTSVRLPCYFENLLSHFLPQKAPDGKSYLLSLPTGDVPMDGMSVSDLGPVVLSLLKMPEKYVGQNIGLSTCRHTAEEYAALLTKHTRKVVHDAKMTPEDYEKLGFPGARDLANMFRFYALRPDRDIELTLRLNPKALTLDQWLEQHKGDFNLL
# Sequence of UniProt Q96RE7 (Q96RE7 whole entry, looked up): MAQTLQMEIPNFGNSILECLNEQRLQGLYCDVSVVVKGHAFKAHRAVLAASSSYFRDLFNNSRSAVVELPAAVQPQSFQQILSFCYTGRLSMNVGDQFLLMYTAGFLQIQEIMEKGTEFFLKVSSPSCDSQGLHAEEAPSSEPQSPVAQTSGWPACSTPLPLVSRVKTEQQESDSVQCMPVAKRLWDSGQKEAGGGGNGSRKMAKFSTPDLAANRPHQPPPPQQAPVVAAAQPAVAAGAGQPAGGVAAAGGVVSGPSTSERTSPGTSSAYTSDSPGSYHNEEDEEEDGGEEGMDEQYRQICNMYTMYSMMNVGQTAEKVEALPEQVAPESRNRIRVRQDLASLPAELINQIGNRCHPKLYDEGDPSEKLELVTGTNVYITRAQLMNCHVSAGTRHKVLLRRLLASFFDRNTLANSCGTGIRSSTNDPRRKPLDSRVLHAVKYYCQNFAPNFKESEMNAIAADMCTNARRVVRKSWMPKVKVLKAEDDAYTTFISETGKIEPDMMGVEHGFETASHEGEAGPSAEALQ
# Sequence of UniProt O75376 (O75376 whole entry, looked up): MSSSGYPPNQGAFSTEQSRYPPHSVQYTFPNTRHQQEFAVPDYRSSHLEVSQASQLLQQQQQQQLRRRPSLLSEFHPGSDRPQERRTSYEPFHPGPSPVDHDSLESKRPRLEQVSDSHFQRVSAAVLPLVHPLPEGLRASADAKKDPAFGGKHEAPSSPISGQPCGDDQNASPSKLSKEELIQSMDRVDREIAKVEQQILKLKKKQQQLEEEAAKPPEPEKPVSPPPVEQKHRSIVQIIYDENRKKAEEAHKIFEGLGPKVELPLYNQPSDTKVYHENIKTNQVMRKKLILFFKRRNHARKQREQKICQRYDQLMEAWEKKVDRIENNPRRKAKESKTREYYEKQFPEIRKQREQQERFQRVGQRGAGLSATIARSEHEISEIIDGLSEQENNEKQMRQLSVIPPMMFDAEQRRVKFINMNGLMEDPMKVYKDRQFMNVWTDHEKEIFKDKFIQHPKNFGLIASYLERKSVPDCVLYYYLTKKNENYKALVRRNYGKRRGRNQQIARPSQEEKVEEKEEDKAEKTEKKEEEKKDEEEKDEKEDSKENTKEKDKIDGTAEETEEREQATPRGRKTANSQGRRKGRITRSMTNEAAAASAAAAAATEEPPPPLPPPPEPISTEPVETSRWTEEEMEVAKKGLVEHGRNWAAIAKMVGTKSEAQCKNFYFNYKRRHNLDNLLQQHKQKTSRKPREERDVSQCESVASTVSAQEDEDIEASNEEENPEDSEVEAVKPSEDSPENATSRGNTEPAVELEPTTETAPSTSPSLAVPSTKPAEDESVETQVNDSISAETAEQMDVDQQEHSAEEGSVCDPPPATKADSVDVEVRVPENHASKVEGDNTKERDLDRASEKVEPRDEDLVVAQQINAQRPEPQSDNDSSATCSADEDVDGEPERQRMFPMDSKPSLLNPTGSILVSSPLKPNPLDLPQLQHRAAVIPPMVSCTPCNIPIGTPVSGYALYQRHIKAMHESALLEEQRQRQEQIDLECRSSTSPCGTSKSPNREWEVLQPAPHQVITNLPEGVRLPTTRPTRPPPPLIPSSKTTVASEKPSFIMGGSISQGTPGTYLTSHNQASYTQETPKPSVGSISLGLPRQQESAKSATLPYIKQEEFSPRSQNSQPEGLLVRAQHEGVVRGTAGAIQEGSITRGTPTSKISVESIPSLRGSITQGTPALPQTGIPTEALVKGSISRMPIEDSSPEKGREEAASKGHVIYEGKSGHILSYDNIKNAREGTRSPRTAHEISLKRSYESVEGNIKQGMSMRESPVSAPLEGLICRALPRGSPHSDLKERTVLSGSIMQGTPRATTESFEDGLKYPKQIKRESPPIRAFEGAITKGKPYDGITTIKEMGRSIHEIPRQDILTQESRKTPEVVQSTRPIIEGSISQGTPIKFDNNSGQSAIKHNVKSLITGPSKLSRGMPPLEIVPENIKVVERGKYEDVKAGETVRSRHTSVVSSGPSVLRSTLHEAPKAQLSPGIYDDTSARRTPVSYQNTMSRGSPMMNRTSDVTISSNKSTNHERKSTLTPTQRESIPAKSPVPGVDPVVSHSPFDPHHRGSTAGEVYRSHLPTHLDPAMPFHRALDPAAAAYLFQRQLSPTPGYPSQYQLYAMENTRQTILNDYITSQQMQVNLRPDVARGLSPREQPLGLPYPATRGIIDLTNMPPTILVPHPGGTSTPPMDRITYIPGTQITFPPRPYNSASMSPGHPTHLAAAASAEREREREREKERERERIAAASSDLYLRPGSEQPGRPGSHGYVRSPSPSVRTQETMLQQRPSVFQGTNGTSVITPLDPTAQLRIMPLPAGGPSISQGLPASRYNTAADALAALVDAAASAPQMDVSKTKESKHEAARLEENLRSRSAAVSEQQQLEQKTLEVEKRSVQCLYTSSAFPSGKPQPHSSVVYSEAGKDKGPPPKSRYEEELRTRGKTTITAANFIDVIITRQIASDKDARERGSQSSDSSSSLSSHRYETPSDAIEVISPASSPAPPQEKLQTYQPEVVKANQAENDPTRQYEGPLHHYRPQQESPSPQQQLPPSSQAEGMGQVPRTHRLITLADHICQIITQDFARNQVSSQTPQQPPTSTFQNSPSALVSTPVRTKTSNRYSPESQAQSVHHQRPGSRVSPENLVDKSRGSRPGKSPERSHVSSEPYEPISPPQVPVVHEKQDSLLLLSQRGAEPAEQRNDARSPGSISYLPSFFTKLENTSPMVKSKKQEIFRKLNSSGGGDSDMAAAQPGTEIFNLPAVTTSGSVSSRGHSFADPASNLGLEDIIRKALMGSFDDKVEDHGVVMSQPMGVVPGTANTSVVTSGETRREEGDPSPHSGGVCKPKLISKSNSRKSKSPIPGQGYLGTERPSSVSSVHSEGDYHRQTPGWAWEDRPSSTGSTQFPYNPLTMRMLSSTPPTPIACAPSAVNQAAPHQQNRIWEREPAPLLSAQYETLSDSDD
# Sequence of UniProt Q9HCE1 (Q9HCE1 whole entry, looked up): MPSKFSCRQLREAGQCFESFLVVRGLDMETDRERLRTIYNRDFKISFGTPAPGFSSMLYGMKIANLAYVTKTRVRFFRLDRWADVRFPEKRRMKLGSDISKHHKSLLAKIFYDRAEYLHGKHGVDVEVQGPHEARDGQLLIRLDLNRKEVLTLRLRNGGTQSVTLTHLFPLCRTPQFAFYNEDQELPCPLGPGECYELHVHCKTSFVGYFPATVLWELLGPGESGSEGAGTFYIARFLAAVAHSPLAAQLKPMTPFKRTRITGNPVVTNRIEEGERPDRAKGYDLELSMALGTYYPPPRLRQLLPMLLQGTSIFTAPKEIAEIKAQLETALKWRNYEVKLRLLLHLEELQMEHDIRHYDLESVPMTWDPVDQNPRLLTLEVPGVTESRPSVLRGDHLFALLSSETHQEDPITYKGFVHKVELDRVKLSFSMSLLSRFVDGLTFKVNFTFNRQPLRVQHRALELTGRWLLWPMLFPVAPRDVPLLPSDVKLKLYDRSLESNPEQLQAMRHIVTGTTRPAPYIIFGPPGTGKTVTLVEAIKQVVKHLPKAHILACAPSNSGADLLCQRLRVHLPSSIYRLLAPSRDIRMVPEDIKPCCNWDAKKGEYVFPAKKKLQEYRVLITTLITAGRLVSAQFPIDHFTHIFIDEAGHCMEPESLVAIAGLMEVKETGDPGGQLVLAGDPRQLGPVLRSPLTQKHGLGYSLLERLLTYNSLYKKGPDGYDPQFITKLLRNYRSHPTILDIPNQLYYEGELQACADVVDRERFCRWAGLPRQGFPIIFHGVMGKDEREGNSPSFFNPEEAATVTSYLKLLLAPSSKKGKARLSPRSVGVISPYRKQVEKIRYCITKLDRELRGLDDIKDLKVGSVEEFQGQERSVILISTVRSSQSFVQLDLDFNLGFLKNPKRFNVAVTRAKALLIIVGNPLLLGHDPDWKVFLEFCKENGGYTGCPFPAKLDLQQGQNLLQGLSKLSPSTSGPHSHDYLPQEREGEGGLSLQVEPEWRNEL
# Sequence of UniProt O00483 (O00483 whole entry, looked up): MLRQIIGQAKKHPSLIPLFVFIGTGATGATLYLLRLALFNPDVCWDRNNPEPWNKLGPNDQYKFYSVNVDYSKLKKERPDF
# Sequence of UniProt Q96DE0 (Q96DE0 whole entry, looked up): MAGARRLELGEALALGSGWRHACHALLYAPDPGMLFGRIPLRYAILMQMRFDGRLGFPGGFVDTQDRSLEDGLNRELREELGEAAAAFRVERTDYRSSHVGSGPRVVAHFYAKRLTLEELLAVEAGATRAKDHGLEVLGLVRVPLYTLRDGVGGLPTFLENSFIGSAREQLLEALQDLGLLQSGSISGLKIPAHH
# Sequence of UniProt O75438 (O75438 whole entry, looked up): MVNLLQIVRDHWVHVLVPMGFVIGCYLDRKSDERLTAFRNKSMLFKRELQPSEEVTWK
Target,log2 fold change [1],log2 fold change [2],log2 fold change [3],log2 fold change [4],log2 fold change (entinostat),log2 fold change (vorinostat),log2 fold change (citarinostat),log2 fold change (silmitasertib),log2 fold change [5],log2 fold change [6],log2 fold change (entospletinib)
OXSM (UniProt Q9NWU1),0.016,0.068,-0.026,0.049,-0.019,-0.028,0.037,-0.04,-0.011,-0.015,-0.023
MRPL47 (UniProt Q9HD33),0.024,0.058,0.039,0.057,0.028,-0.195,-0.087,-0.021,-0.011,0.336,-0.116
NISCH (UniProt Q9Y2I1),-0.052,-0.293,-0.354,-0.168,0.101,0.09,0.023,0.065,0.081,-0.147,0.045
MRPS16 (UniProt Q9Y3D3),0.026,-0.04,-0.079,-0.05,0.075,0.133,0.057,-0.063,-0.016,-0.036,0.051
NMRAL1 (UniProt Q9HBL8),0.391,1.06 (active),0.717,-0.16,-0.052,-0.139,-0.151,0.018,-0.005,0.374,0.135
OTUD4 (UniProt Q01804),0.006,0.026,0.071,0.001,-0.051,0.016,-0.016,0.02,0.033,-0.061,0.105
NEMP1 (UniProt O14524),-0.007,-0.204,-0.078,-0.181,0.028,0.078,0.026,-0.019,-0.029,-0.113,-0.121
NCOR1 (UniProt O75376),0.096,-0.057,-0.005,-0.072,0.007,-0.059,-0.028,0.001,-0.044,-0.024,0.067
NFX1 (UniProt Q12986),0.157,0.008,0.659 (active),0.045,0.014,-0.016,-0.033,-0.006,-0.018,-0.019,0.095
NDUFAF6 (UniProt Q330K2),0,-0.152,-0.291,0,0.026,0.122,0.086,-0.02,-0.065,-0.031,-0.121
NDUFS7 (UniProt O75251),-0.025,-0.079,-0.113,-0.057,-0.011,0.103,0.013,-0.003,-0.066,-0.027,0.006
NOP53 (UniProt Q9NZM5),0.054,0.201,0.353,0.258,-0.141,-0.051,-0.063,0.256,0.285,-0.152,-0.001
NMT1 (UniProt P30419),-0.006,-0.043,-0.052,-0.129,0.008,0.031,-0.012,-0.015,0.022,-0.52 (active),0.04
NUDT21 (UniProt O43809),-0.042,-0.002,0.049,-0.007,0.037,-0.078,0.029,-0.124,0.062,-0.131,0.016
NUDT16 (UniProt Q96DE0),0.02,0.08,-0.01,0.205 (active),0,-0.069,0.018,0.016,-0.106,0.034,0.044
MT-ATP6 (UniProt P00846),-0.003,-0.007,0.197,0.081,-0.018,-0.007,0.097,-0.005,0.037,-0.04,0.029
"MTHFD1, A0A384N5Y3",-0.048,-0.033,0.17,-0.077,-0.059,0.013,0.024,-0.091,-0.056,0.041,0.051
MTHFS (UniProt P49914),-0.021,-0.028,-0.086,-0.135,0.007,-0.1,0.025,0.021,0.014,-0.057,0.127
NELFA (UniProt Q9H3P2),0.038,-0.016,0.142,-0.245,0.002,0.061,-0.169,0.065,-0.183,0.002,-0.005
MRPS25 (UniProt P82663),-0.031,0.046,0.04,0.04,0.021,-0.036,0.073,-0.053,0.062,-0.074,0.029
NECTIN2 isoform 2 (UniProt Q92692),0.072,0.171,-0.194,0.031,-0.032,0.087,0.108,-0.039,-0.495,0.09,-0.003
NNT (UniProt Q13423),-0.007,-0.037,-0.062,-0.029,0.006,0.025,0.018,-0.027,-0.041,0.024,-0.042
OSBPL8 (UniProt Q9BZF1),-0.06,-0.03,0.063,0.042,0.012,0.049,0.005,0,0.079,-0.129,0.084
NDUFS4 (UniProt O43181),-0.015,0.026,0.005,0.053,-0.095,-0.058,-0.069,0.03,0.007,-0.039,0.069
NEDD4L (UniProt Q96PU5),-0.045,-0.062,-0.06,-0.074,0.075,0.062,-0.001,0.114,-0.006,-0.034,0.046
NSMCE4A (UniProt Q9NXX6),0.181,0.059,0,-0.023,-0.087,-0.155,-0.018,0.149,-0.038,-0.067,-0.048
OPA1 isoform 2 (UniProt O60313),-0.046,-0.054,-0.165,-0.072,0.024,0.033,0.05,-0.027,-0.033,-0.048,-0.008

Target,log2 fold change [1],log2 fold change [2],log2 fold change [3],log2 fold change [4],log2 fold change (entinostat),log2 fold change (vorinostat),log2 fold change (citarinostat),log2 fold change (silmitasertib),log2 fold change [5],log2 fold change [6],log2 fold change (entospletinib)
MTMR14 (UniProt Q8NCE2),-0.02,-0.08,-0.087,-0.075,0.024,0.093,0.08,0.071,-0.081,0.039,-0.061
NDUFA4 (UniProt O00483),0.026,0.009,-0.075,-0.013,0.061,-0.11,0.037,-0.005,-0.056,-0.098,0.025
OGFR (UniProt Q9NZT2),0.049,-0.198,0.015,0.068,-0.02,0.096,0.121,0.003,-0.019,-0.092,-0.008
NEDD4 isoform 4 (UniProt P46934),-0.043,-0.027,-0.187,-0.074,0.029,-0.04,0.084,0.064,-0.008,0.013,-0.007
NR2C2AP isoform 2 (UniProt Q86WQ0),-0.082,-0.131,-0.05,-0.094,-0.02,-0.027,0.079,0.062,-0.092,-0.035,0.004
OXSR1 (UniProt O95747),-0.014,-0.048,-0.151,-0.064,0.031,0.042,0.045,-0.071,-0.007,0.018,-0.058
NDUFB1 (UniProt O75438),0.053,-0.114,-0.007,-0.134,0.055,0.108,-0.026,-0.014,-0.124,0.012,0.017
MRPS6 (UniProt P82932),0.023,0.009,-0.133,0.003,0.03,0.108,0.079,-0.036,-0.042,-0.031,0.046
OXA1L (UniProt Q15070),0.019,-0.021,-0.04,-0.025,-0.021,0.005,0.017,0.02,-0.038,0.113,-0.014
NSUN2 (UniProt Q08J23),0.029,-0.246,-0.106,-0.027,0.01,0.137,0.013,0.046,-0.026,-0.075,0.011
MON2 isoform 5 (UniProt Q7Z3U7),-0.023,0.012,-0.107,-0.038,-0.003,0.097,0.056,0.021,-0.006,-0.003,0.014
OSTC (UniProt Q9NRP0),-0.062,0.028,-0.107,-0.134,0.039,-0.001,0.074,-0.011,0.05,-0.067,0.034
OSBP (UniProt P22059),-0.007,0.019,-0.17,-0.036,0.024,0.013,0.03,0.014,-0.131,-0.066,-0.013
NT5DC1 (UniProt Q5TFE4),-0.057,-0.052,-0.003,-0.012,-0.037,-0.013,0.003,0.025,-0.038,0.236 (active),0.039
MYH10 isoform 3 (UniProt P35580),0.014,-0.026,-0.102,-0.035,0.019,0.004,0.041,-0.008,-0.036,0.013,-0.073
NME7 (UniProt Q9Y5B8),0.159,-0.13,-0.184,0.057,0.159,0.145,0.03,0.071,0.05,0.186,-0.022
MPHOSPH10 (UniProt O00566),0.089,0.016,0.186,0.064,0.017,0.045,0.062,0.112,0.067,-0.169,0.082
MSTO1 (UniProt Q9BUK6),0.013,0.015,-0.144,-0.059,-0.005,0.053,0.08,-0.015,-0.045,0.017,-0.068
MRPS9 (UniProt P82933),-0.03,-0.011,-0.117,0.018,0.008,0.167,0.035,-0.083,-0.019,-0.081,0.087
MYH11 isoform 2 (UniProt P35749),0.056,0.018,-0.017,0.046,0.015,0.121,0.027,-0.003,-0.009,-0.034,-0.047
ORC3 isoform 2 (UniProt Q9UBD5),0.018,-0.09,-0.093,-0.142,-0.004,0.236,0.023,0.058,0.008,-0.188,0.114
MOV10 (UniProt Q9HCE1),0.007,0.031,0.178,0.018,0.016,-0.02,-0.054,0.133,0.187,-0.164,0.14
MNAT1 (UniProt P51948),-0.055,-0.039,0.005,-0.058,-0.028,-0.003,0.078,-0.015,-0.047,-0.036,-0.065
NDUFA9 (UniProt Q16795),-0.025,-0.089,-0.112,-0.091,0.039,0.065,0.037,-0.016,-0.104,0.017,-0.011
NACC1 (UniProt Q96RE7),0.099,-0.082,-0.173,-0.075,0.062,0.148,0.235,-0.027,-0.257,-0.057,-0.019
NR2C2 isoform 2 (UniProt P49116),-0.056,-0.036,-0.211,-0.104,-0.02,-0.116,-0.022,0.074,0.03,-0.04,0.019
NFATC2 (UniProt Q13469),-0.076,-0.203,-0.064,-0.075,0.147,-0.011,0.101,-0.078,-0.062,-0.258,-0.012
